Records with an inconclusive call do not appear. A call without a number means that no potency is given here. Calls of active or inactive are those of the source. Unless noted, the call rests on the fitted dose curve; in most records, active means well fitted curve in the direction sought with a large enough effect in the repeat runs; inconclusive means weak or mixed curves; inactive means no such curve, though single readings can be large; an effect the other way counts as inactive or inconclusive.
What was measured:
[1] = qHTS assay to test for compound auto fluorescence at 460 nm (blue) in HEK293 cell free culture (AID 720681)
Procedure, shortened: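 Compounds were added to cell-free DMEM with 10% FBS and fluorescence read directly. The blue channel used 405 nm excitation and 460 nm emission, with triamterene as the reference fluorophore.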

[2] = qHTS assay to test for compound auto fluorescence at 535 nm (green) in HEK293 cell free culture (AID 720682)
Procedure, shortened: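 No cells present: wells hold DMEM supplemented with 10% FBS, into which compound or vehicle is pinned. Green emission is then recorded (485 nm excitation, 535 nm emission) and scaled to fluorescein.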

[3] = qHTS assay to test for compound auto fluorescence at 590 nm (red) in HEK293 cell free culture (AID 720683)
Procedure, shortened: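 Cell-free wells of DMEM with 10% FBS received compound, and intrinsic fluorescence was read at excitation/emission 540/590 nm. Values expressed as equivalence to Rose Bengal sodium.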

[4] = qHTS assay to test for compound auto fluorescence at 590 nm (red) in HepG2 cell free culture (AID 720684)
Procedure, shortened: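 Compound was pinned into wells holding MEM with 10% FBS and no cells, and red fluorescence was read at Ex/Em 540/590 nm. Signal is expressed as auto fluorescence equivalency relative to Rose Bengal sodium.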

[5] = qHTS assay to test for compound auto fluorescence at 460 nm (blue) in HepG2 cell free culture (AID 720685)
Procedure, shortened: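 Compound (23 nL) or DMSO pinned into cell-free MEM with 10% FBS; blue fluorescence read at 405/460 nm excitation/emission, expressed as auto-fluorescence equivalency to triamterene.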

[6] = qHTS assay to test for compound auto fluorescence at 535 nm (green) in HepG2 cell free culture (AID 720686)
[7] = qHTS assay to test for compound auto fluorescence at 460 nm (blue) in HepG2 cells (AID 720687)
Procedure, shortened: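 HepG2 cells in MEM with 10% FBS, attached overnight at 37 C, were exposed to compound or DMSO for 1 hr at 37 C, 5% CO2. Blue fluorescence was read at 405/460 nm, with triamterene as reference fluorophore.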

[8] = qHTS assay to identify small molecule antagonists of the glucocorticoid receptor (GR) signaling pathway - cell viability counter screen (AID 720693); further: nearly all actives have a fitted effect of over 55% in size
[9] = qHTS assay for identifying genotoxic compounds that show differential cytotoxicity against isogenic chicken DT40 cell lines with known DNA damage response pathways - wild type cell line (AID 743012); further: nearly all actives have a fitted effect of over 60% in size; further: potency means the concentration at half of the fitted maximal effect
Procedure, shortened: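 Using parental DT40 (300 cells/well), compounds delivered in DMSO incubate 40 h at 37 C/5% CO2. CellTiter-Glo reagent then stands 30 min at room temperature, and luminescence gives cell viability.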

[10] = qHTS assay for identifying genotoxic compounds that show differential cytotoxicity against isogenic chicken DT40 cell lines with known DNA damage response pathways - Rev3 mutant cell line (AID 743014); further: nearly all actives have a fitted effect of over 55% in size; further: potency means the concentration at half of the fitted maximal effect
[11] = qHTS assay for identifying genotoxic compounds that show differential cytotoxicity against isogenic chicken DT40 cell lines with known DNA damage response pathways - Rad54/Ku70 mutant cell line (AID 743015); further: nearly all actives have a fitted effect of over 60% in size; further: potency means the concentration at half of the fitted maximal effect
[12] = qHTS assay to identify small molecule antagonists of the androgen receptor (AR) signaling pathway - cell viability counter screen (AID 743033; further: nearly all actives have a fitted effect of over 45% in size)
[13] = target: Glucocorticoid receptor (Homo sapiens) (UniProt P04150); test: qHTS assay to identify small molecule agonists of the glucocorticoid receptor (GR) signaling pathway (AID 720691; active means well fitted activation curve with a large enough effect in the signal ratio in the repeat runs, not every such curve was filed as active; the % refers to the signal ratio)
Procedure, shortened: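 Reporter read-out: fluorescence intensity following 2 h room-temperature LiveBLAzer B/G FRET substrate loading. Prior step: GR-bla HeLa cells held 4 h, then treated 18 h at 37 C.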

[14] = target: Androgen receptor (Homo sapiens) (UniProt P10275); test: qHTS assay to identify small molecule antagonists of the androgen receptor (AR) signaling pathway (AID 743035; active means well fitted inhibition curve with a large enough effect in the signal ratio in the repeat runs, not every such curve was filed as active; the % refers to the signal ratio)
Procedure, shortened: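 Using qHTS, AR-UAS-bla GripTite HEK293 cells received compound, then R1881, and were cultured 16 h at 37C/5% CO2 before a 2 h room-temperature LiveBLAzer B/G FRET substrate step and fluorescence measurement.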

[15] = target: Androgen receptor (Homo sapiens) (UniProt P10275); test: qHTS assay to identify small molecule agonists of the androgen receptor (AR) signaling pathway (AID 743036; active means well fitted activation curve with a large enough effect in the signal ratio in the repeat runs, with a control signal flat, not every such curve was filed as active; the % refers to the signal ratio)
Procedure, shortened: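 Quantitative HTS of the Tox21 10K library in HEK293 cells bearing a stably integrated UAS-controlled beta-lactamase reporter. Compound exposure lasted 16 h at 37C. Reporter activity was detected by FRET substrate fluorescence after 2 h at room temperature.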

[16] = target: Androgen receptor (Homo sapiens) (UniProt P10275); test: qHTS assay to identify small molecule agonists of the androgen receptor (AR) signaling pathway using the MDA cell line (AID 743040; further: nearly all actives have a fitted effect of over 20% in size)
Procedure, shortened: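 MDA-kb2 breast carcinoma cells carrying MMTV-luciferase (responsive to AR and GR), plated 5 h then treated 16 h with compounds at 37C, 0% CO2. Read-out was ONE-Glo luminescence after 30 min at room temperature.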

[17] = target: Androgen receptor (Homo sapiens) (UniProt P10275); test: qHTS assay to identify small molecule antagonists of the androgen receptor (AR) signaling pathway using the MDA cell line (AID 743042; further: nearly all actives have a fitted effect of over 55% in size)
Procedure, shortened: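 MDA-kb2 breast carcinoma cells carrying MMTV-luciferase (AR/GR responsive) were co-treated with compounds and the agonist R1881 for 16 h at 37C. Inhibition read as ONE-Glo luminescence; CellTiter-Fluor fluorescence measured in parallel for cytotoxicity.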

[18] = qHTS assay to identify small molecule antagonists of the androgen receptor (AR) signaling pathway using the MDA cell line - cell viability counter screen (AID 743041; further: nearly all actives have a fitted effect of over 45% in size)
Procedure, shortened: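 MDA-kb2 AR-luc cells (MMTV-luciferase, AR/GR responsive) treated with compounds plus R1881 agonist for 16 h at 37C. CellTiter-Fluor added at 15.5 h; fluorescence read after 30 min in the same wells.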

[19] = target: Glucocorticoid receptor (Homo sapiens) (UniProt P04150); test: qHTS assay to identify small molecule antagonists of the glucocorticoid receptor (GR) signaling pathway (AID 720692; active means well fitted inhibition curve with a large enough effect in the signal ratio in the repeat runs, not every such curve was filed as active; the % refers to the signal ratio)
Procedure, shortened: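 Dexamethasone (5 nM final) stimulated a stably integrated GRE-beta-lactamase reporter in HeLa cells during 18 h co-incubation with compounds; signal was quantified as fluorescence intensity of B/G FRET substrate after 2 h.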

Androgen receptor (Homo sapiens), sequence (P10275 whole entry, looked up): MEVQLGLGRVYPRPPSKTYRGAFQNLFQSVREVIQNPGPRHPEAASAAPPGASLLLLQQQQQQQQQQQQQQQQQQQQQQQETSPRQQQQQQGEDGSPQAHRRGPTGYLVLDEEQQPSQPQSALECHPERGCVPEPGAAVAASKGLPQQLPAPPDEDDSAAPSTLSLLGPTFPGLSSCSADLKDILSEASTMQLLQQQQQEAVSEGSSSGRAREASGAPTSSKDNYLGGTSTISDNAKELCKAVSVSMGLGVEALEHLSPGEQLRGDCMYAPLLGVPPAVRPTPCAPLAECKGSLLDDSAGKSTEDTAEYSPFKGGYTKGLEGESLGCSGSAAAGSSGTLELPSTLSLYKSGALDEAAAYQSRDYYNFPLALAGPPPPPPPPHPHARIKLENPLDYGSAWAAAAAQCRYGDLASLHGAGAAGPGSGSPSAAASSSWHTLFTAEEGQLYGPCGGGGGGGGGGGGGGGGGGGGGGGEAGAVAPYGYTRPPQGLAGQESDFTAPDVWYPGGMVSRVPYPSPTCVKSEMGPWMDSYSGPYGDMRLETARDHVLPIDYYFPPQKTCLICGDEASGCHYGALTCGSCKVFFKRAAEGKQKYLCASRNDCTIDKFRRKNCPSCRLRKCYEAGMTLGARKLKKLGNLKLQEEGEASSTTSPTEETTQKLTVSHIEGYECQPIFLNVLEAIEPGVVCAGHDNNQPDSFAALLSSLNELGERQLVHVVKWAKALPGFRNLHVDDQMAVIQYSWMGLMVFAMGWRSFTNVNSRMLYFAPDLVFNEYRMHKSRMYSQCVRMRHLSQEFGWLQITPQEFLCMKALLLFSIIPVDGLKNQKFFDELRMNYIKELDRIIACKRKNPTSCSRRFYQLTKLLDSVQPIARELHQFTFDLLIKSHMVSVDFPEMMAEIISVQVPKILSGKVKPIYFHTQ
Glucocorticoid receptor (Homo sapiens), sequence (P04150 whole entry, looked up): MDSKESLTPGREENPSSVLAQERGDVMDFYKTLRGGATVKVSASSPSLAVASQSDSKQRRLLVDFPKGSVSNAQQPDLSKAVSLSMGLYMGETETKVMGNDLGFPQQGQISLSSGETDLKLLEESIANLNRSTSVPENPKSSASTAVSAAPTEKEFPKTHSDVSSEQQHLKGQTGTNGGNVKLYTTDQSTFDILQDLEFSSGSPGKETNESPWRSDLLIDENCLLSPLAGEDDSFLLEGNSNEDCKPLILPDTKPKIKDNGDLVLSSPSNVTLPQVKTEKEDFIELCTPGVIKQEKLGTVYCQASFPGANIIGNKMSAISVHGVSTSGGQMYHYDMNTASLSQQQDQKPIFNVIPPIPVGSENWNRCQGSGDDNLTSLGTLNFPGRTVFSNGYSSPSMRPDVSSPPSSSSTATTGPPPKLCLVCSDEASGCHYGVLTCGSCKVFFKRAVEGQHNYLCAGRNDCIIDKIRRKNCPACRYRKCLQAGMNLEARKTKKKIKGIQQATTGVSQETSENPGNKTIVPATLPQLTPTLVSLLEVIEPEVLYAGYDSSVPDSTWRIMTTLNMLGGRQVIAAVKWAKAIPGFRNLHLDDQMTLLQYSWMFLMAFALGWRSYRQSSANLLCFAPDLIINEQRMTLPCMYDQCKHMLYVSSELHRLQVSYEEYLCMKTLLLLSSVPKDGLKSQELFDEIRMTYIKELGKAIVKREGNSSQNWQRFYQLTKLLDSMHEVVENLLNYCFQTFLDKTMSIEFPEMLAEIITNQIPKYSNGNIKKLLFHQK

Compound | Potency [1] | outcome [2] | outcome [3] | outcome [4] | outcome [5] | outcome [6] | outcome [7] | Potency [8] | Potency [9] | Potency [10] | Potency [11] | Potency [12] | Potency [13] | Potency [14] | outcome [15] | outcome [16] | Potency [17] | Potency [18] | Potency [19]
CC(C)(Cc1c[nH]c2ccccc12)NCC(O)COc1ccccc1C#N (stereo not given) | inactive | inactive | inactive | inactive | inactive | inactive | inactive | inactive | 9.44 µM (active) | 13.3 µM (active) | 16.8 µM (active) | inactive |  |  |  |  |  |  | 
COC(=O)/C=C/C(C)=C\C=C\C(C)=C\C=C\C=C(C)\C=C\C=C(C)\C=C\C(=O)O | inactive | inactive | inactive | inactive | inactive |  | inactive | inactive |  | 54.5 µM (active) |  | inactive | inactive | inactive | inactive | inactive | inactive |  | 
CC(C)CC(C)(C)C | inactive | inactive | inactive | inactive | inactive | inactive | inactive | inactive | inactive | inactive | inactive |  | inactive |  |  |  |  | inactive | 
COc1ccc(/C=C/c2cc(OC)cc(=O)o2)cc1 |  | inactive | inactive |  | inactive |  | inactive | inactive | inactive | inactive | inactive | inactive |  |  |  |  |  | inactive | 
CC(=O)c1ccc(Cl)c(Cl)c1Cl | inactive | inactive | inactive | inactive | inactive | inactive | inactive | inactive | inactive | inactive | inactive | inactive | inactive |  |  |  |  | inactive | 
CCCCCCCCNC | inactive | inactive | inactive | inactive | inactive | inactive | inactive |  | inactive | inactive | inactive | inactive | inactive |  |  |  |  | inactive | inactive
Nc1ccc(F)cc1F | inactive |  | inactive | inactive | inactive | inactive | inactive | inactive | inactive | inactive | inactive | inactive |  | inactive | inactive | inactive | inactive | inactive | 
CCC1=C(C)CN(C(=O)NCCc2ccc(S(=O)(=O)NC(=O)NC3CCC(C)CC3)cc2)C1=O (stereo not given) | inactive |  | inactive |  | inactive | inactive | inactive | inactive | inactive | inactive | inactive | inactive | inactive | inactive |  | inactive | inactive | inactive | 
Clc1ccccc1-c1nc(-c2ccncc2)no1 | inactive |  | inactive | inactive | inactive |  | inactive | inactive |  | inactive |  | inactive | inactive |  |  |  |  |  | 
OCCOc1cccc(OCCO)c1 | inactive | inactive | inactive | inactive | inactive | inactive | inactive | inactive | inactive |  |  | inactive |  |  |  |  |  |  | 
CCOCCn1c(N2CCCN(C)CC2)nc2ccccc21 | inactive |  | inactive |  | inactive | inactive | inactive | inactive | inactive | inactive | inactive | inactive |  | inactive |  | inactive | inactive |  | 
C=CC(=O)NC(C)(C)C | inactive |  | inactive | inactive | inactive | inactive | inactive | inactive |  | inactive | inactive | inactive | inactive |  |  |  |  | inactive | inactive
Clc1cccc(C(c2ccc3nc[nH]c3c2)n2ccnc2)c1 (stereo not given) | inactive |  | inactive | inactive | inactive | inactive | inactive | inactive |  | 26.6 µM (active) | 26.6 µM (active) | inactive |  |  |  | inactive |  | inactive | 
Nc1ccc(-c2ccc(F)cc2)cc1 | inactive | inactive | inactive | inactive | inactive | inactive | inactive | inactive | 68.6 µM (active) | 48.6 µM (active) | 68.6 µM (active) | inactive |  |  |  |  |  | inactive | 
CC(=O)Nc1ccn(C2COC(COC(=O)c3ccccc3)O2)c(=O)n1 (stereo not given) | inactive | inactive | inactive | inactive | inactive | inactive | inactive | inactive | 9.44 µM (active) | 13.3 µM (active) | 11.9 µM (active) | inactive |  |  |  |  |  |  | 

Reference: PubChem BioAssay (Tox21)
